PMC7862700, “An all-to-all approach to the identification of sequence-specific readers for epigenetic DNA modifications on cytosine”

Key:
Test in all cases: DAPPL (digital affinity profiling via proximity ligation, sequencing); 10 mM Tris-HCl pH 7.5, 50 mM NaCl, 1 mM DTT, 4% glycerol, room temperature, 30 min; GST-TFs on glutathione beads, 16-mer random dsDNA library, 0.1% formaldehyde crosslink after washing; high values mean tight binding
FLI1 = target: T1, FLI1 (Homo sapiens, UniProt Q01543 1-452); conditions: protein: recombinant; tags: N-terminal GST; dsDNA, one strand shown
T1 sequence: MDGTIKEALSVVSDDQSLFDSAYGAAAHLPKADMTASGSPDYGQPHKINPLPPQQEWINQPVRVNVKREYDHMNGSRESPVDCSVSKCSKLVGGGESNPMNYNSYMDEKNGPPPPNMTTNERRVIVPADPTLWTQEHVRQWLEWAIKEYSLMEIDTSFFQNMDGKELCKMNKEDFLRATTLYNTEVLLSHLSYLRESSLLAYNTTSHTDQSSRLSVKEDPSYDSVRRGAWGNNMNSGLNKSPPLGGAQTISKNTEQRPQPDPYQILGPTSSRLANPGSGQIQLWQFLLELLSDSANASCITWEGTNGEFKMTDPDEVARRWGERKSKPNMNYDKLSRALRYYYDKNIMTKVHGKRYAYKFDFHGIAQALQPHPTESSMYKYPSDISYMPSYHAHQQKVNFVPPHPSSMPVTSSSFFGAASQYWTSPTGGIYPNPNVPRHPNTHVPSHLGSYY
Outline: (§1)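 Human transcription factors carrying a GST fusion were produced in yeast, bound to glutathione beads, tagged with DNA barcodes and pooled together with a tag-only sample. Each pool was held with 200 nmole of a random double-stranded 16-mer DNA library in Tris/NaCl/DTT/glycerol buffer for 30 min at room temperature, then washed, crosslinked in 0.1% formaldehyde, proximity-ligated with BsaI/T4 ligase (1 h, 37 °C), PCR-amplified and sequenced on an Illumina NextSeq500. Binding signal is the read frequency of each hexamer for a given factor divided by its frequency in the tag-only sample.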

ELK1 = target: T2, ELK1 (Homo sapiens, UniProt P19419 1-428); conditions: protein: recombinant; tags: N-terminal GST; dsDNA, one strand shown
T2 sequence: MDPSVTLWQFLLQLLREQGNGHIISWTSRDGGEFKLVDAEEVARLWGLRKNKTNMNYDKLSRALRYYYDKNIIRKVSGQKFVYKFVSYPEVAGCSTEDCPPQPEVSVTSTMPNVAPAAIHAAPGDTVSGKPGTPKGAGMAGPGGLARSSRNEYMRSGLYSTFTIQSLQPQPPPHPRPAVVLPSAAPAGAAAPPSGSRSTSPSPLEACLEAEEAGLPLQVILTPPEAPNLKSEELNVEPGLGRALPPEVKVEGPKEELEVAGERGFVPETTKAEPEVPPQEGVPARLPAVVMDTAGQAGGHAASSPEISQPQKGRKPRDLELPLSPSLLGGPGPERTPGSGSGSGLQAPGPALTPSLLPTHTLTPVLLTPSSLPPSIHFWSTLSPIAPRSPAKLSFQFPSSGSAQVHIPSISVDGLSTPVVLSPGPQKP
Outline: as §1

GABPA = target: T3, GABPA (Homo sapiens, UniProt Q06546 1-454); conditions: protein: recombinant; tags: N-terminal GST; dsDNA, one strand shown
T3 sequence: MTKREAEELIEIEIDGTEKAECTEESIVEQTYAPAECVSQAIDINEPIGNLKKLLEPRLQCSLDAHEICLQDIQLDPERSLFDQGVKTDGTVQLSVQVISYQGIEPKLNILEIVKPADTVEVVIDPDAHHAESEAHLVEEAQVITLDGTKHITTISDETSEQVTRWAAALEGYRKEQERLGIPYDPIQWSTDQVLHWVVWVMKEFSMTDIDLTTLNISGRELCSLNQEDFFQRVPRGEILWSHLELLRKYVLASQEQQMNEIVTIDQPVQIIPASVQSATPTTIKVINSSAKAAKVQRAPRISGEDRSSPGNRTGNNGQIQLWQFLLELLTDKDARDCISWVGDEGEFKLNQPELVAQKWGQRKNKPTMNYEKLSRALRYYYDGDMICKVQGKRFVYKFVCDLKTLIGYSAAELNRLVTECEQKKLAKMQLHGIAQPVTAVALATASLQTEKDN
Outline: as §1

ERG = target: T4, ERG (Homo sapiens, UniProt P11308 1-479); conditions: protein: recombinant; tags: N-terminal GST; dsDNA, one strand shown
T4 sequence: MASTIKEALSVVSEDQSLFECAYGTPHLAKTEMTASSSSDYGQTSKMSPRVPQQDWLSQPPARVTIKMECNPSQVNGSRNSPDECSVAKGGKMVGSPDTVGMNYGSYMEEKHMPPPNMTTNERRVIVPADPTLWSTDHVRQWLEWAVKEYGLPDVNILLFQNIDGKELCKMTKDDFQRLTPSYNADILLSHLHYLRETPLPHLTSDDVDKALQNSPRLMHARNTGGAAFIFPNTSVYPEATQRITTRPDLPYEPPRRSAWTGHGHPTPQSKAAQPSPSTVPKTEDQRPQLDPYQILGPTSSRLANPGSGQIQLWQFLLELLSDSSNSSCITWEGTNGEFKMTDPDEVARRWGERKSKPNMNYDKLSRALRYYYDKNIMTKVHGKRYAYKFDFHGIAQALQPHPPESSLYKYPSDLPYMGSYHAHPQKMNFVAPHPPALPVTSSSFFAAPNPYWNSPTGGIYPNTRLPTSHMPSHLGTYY
Outline: as §1

ELF1 = ELF1 (Homo sapiens, UniProt P32519 1-619); conditions: protein: recombinant; tags: N-terminal GST; dsDNA, one strand shown
Sequence of ELF1 (P32519 whole entry): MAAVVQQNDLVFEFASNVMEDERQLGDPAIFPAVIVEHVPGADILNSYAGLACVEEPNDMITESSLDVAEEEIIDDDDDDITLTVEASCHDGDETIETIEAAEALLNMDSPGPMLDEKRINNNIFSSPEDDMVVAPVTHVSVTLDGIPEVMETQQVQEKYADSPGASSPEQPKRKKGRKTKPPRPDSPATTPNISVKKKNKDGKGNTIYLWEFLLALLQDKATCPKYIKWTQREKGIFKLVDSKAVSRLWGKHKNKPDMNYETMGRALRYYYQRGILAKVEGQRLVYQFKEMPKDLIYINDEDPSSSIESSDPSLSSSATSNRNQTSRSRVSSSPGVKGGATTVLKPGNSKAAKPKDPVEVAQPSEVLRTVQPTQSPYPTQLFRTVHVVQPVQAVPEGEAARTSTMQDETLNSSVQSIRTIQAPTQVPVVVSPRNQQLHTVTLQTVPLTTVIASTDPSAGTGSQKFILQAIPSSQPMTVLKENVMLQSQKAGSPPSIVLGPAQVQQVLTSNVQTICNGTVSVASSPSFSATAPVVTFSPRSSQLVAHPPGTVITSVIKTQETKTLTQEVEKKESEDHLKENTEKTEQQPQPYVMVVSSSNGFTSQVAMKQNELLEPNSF
Outline: as §1

EHF = target: T5, EHF (Homo sapiens, UniProt Q9NZC4 1-300); conditions: protein: recombinant; tags: N-terminal GST; dsDNA, one strand shown
T5 sequence: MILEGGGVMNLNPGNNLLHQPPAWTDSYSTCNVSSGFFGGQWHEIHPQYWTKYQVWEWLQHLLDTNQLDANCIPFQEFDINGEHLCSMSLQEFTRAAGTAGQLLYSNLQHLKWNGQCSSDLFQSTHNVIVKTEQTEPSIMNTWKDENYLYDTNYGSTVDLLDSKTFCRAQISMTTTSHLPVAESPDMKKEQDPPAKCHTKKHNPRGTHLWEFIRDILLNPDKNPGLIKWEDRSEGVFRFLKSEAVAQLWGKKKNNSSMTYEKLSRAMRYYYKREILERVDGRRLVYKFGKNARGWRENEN
Outline: as §1

SPI1 = SPI1 (Homo sapiens, UniProt P17947 1-270); conditions: protein: recombinant; tags: N-terminal GST; dsDNA, one strand shown
Outline: as §1

SPIB = SPIB (Homo sapiens, UniProt Q01892 1-262); conditions: protein: recombinant; tags: N-terminal GST; dsDNA, one strand shown
Sequence of SPIB (Q01892 whole entry): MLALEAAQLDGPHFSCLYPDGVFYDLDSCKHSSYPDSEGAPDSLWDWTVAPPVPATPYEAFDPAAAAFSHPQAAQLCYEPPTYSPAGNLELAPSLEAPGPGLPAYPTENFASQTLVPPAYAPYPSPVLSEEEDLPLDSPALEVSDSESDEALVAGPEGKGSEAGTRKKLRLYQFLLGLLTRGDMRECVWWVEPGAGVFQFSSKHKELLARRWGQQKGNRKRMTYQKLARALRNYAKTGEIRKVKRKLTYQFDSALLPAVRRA
Outline: as §1

ELK3 = target: T6, ELK3 (Homo sapiens, UniProt P41970 1-407); conditions: protein: recombinant; tags: N-terminal GST; dsDNA, one strand shown
T6 sequence: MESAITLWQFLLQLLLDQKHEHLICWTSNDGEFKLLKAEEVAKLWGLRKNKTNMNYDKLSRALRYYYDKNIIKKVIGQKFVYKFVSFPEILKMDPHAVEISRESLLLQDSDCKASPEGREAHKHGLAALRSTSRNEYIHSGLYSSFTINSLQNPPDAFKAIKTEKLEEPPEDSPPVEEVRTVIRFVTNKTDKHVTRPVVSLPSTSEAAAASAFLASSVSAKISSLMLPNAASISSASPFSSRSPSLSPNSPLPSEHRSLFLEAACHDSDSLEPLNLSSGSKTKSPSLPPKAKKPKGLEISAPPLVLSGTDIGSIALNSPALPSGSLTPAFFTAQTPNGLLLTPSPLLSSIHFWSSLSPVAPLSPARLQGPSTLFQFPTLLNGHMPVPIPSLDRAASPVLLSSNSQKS
Outline: as §1

FEV = target: T7, FEV (Homo sapiens, UniProt Q99581 1-238); conditions: protein: recombinant; tags: N-terminal GST; dsDNA, one strand shown
T7 sequence: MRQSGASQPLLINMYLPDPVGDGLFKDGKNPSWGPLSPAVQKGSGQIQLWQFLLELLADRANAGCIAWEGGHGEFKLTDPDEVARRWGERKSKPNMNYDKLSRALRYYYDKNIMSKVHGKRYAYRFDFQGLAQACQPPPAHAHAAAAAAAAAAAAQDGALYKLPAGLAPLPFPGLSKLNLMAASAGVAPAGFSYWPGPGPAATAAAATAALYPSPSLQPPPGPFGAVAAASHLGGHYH
Outline: as §1

ETV5 = ETV5 (Homo sapiens, UniProt P41161 1-510); conditions: protein: recombinant; tags: N-terminal GST; dsDNA, one strand shown
Sequence of ETV5 (P41161 whole entry): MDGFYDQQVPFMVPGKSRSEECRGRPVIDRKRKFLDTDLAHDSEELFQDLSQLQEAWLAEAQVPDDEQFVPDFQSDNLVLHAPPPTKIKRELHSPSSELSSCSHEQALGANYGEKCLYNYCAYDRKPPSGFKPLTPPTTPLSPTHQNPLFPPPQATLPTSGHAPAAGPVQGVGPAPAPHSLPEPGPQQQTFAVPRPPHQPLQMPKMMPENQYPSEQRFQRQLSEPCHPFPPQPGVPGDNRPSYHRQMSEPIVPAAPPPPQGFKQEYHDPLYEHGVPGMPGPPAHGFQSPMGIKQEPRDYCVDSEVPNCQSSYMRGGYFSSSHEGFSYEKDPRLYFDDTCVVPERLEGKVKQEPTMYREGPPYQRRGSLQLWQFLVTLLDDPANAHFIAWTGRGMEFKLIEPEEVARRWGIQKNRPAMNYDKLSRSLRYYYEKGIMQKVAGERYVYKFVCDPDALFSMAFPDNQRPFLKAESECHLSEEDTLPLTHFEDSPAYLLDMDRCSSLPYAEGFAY
Outline: as §1

HSF1 = HSF1 (Homo sapiens, UniProt Q00613 1-529); conditions: protein: recombinant; tags: N-terminal GST; chain copies: 3; dsDNA, one strand shown
Sequence of HSF1 (Q00613 whole entry): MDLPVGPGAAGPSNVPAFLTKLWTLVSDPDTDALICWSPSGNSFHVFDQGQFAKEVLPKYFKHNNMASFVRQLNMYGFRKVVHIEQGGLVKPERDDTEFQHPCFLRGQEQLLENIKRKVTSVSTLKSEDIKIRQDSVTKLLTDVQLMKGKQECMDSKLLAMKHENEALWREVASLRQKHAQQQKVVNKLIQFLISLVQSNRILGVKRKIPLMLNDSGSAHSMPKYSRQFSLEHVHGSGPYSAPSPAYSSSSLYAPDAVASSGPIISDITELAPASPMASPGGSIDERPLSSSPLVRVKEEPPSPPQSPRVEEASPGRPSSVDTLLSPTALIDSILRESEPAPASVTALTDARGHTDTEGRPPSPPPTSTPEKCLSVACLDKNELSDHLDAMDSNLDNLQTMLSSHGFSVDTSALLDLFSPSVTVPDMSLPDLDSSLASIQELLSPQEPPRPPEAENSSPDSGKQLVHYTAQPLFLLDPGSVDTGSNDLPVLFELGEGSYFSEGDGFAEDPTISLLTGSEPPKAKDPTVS
Outline: as §1

SPIC = target: T8, SPIC (Homo sapiens, UniProt Q8N5J4 1-248); conditions: protein: recombinant; tags: N-terminal GST; dsDNA, one strand shown
T8 sequence: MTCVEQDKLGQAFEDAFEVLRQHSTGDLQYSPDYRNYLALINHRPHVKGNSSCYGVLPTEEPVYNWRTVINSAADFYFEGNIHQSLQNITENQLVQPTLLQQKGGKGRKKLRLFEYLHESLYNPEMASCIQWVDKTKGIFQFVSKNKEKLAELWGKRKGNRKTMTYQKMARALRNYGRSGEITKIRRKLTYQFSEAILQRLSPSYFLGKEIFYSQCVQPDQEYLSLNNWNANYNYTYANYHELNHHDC
Outline: as §1

ELF4 = ELF4 (Homo sapiens, UniProt Q99607 1-663); conditions: protein: recombinant; tags: N-terminal GST; dsDNA, one strand shown
Sequence of ELF4 (Q99607 whole entry): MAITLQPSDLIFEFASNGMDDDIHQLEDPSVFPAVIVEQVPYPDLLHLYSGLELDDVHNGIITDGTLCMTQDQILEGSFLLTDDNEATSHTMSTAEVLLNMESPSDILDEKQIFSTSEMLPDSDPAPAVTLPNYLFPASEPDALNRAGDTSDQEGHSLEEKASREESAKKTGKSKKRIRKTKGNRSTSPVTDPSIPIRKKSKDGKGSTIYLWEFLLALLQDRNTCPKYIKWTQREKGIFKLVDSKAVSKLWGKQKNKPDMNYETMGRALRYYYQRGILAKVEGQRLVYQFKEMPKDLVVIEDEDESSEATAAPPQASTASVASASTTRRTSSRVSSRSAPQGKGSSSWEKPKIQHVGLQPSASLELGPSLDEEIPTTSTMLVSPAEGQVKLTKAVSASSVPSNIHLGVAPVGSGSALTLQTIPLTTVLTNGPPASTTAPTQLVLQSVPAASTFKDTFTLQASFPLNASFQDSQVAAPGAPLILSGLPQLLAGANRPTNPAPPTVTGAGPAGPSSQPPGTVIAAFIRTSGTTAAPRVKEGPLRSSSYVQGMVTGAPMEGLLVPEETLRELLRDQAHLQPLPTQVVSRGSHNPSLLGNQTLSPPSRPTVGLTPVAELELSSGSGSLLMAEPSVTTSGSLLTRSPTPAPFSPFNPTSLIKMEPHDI
Outline: as §1

ELK4 = target: T9, ELK4 (Homo sapiens, UniProt P28324-2 1-405); conditions: protein: recombinant; tags: N-terminal GST; dsDNA, one strand shown
T9 sequence: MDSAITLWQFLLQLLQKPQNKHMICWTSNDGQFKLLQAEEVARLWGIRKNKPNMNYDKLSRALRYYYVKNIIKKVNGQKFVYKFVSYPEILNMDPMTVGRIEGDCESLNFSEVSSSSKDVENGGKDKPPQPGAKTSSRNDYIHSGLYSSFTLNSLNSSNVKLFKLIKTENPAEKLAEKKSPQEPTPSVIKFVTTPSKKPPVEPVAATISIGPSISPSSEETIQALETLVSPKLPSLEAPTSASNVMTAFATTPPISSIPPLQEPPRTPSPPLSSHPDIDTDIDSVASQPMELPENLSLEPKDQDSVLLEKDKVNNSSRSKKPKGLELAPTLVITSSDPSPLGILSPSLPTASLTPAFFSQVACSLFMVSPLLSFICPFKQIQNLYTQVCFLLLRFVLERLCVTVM
Outline: as §1

ETV2 = target: T10, ETV2 (Homo sapiens, UniProt O00321 1-342); conditions: protein: recombinant; tags: N-terminal GST; dsDNA, one strand shown
T10 sequence: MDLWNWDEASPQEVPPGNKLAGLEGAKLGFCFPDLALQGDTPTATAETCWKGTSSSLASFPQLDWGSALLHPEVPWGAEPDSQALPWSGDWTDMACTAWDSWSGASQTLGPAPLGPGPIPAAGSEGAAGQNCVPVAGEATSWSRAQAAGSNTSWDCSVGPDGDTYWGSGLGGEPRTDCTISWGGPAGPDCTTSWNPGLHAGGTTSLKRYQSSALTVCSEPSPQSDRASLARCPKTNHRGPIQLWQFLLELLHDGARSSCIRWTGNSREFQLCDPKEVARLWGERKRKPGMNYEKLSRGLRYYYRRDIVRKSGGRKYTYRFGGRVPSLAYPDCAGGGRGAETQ
Outline: as §1

ELF3 = target: T11, ELF3 (Homo sapiens, UniProt P78545 1-371); conditions: protein: recombinant; tags: N-terminal GST; dsDNA, one strand shown
T11 sequence: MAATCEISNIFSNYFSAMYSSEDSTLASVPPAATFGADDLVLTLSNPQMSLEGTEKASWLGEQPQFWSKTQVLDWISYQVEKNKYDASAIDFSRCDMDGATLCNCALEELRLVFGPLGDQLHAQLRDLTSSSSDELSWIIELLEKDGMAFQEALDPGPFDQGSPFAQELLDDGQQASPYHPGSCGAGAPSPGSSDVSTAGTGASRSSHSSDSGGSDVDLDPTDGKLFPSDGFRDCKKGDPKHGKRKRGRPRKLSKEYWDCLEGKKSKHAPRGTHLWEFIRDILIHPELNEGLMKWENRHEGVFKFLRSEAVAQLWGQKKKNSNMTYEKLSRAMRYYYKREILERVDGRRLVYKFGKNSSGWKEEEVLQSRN
Outline: as §1

CRX = CRX (Homo sapiens, UniProt O43186 1-299); conditions: protein: recombinant; tags: N-terminal GST; dsDNA, one strand shown
Sequence of CRX (O43186 whole entry): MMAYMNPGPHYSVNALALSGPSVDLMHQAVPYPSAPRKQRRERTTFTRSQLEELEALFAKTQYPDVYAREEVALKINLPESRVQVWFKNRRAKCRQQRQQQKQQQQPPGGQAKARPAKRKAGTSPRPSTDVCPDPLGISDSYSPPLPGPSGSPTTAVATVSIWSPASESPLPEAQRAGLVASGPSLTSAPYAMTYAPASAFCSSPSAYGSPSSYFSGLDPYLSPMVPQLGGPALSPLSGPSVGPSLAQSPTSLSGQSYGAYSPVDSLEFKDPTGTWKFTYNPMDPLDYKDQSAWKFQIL
Outline: as §1

ETV1 = ETV1 (Homo sapiens, UniProt P50549 1-477); conditions: protein: recombinant; tags: N-terminal GST; dsDNA, one strand shown
Sequence of ETV1 (P50549 whole entry): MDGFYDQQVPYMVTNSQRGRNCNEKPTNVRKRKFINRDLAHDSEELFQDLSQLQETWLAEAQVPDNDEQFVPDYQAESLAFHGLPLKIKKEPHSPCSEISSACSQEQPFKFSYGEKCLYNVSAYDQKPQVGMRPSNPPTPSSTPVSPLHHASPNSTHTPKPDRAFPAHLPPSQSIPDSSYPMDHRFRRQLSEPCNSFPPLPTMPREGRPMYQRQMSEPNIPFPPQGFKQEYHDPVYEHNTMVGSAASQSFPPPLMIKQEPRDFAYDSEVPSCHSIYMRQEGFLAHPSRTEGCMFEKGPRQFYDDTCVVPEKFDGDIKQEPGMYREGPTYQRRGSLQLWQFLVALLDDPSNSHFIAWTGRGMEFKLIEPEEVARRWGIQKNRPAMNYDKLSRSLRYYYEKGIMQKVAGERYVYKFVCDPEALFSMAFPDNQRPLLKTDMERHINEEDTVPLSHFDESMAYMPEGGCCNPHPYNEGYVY
Outline: as §1

In the case of AAAGTA, the binding signal (FLI1) is reported as 1.14 fold enrichment (6-mer frequency, TF over GST control), the binding signal (ELK1) is reported as 1.1 fold enrichment (6-mer frequency, TF over GST control) and the binding signal (GABPA) is reported as 1.17 fold enrichment (6-mer frequency, TF over GST control). For the same sequence, the binding signal (ERG) was 1.13 fold enrichment (6-mer frequency, TF over GST control), the binding signal (ELF1) was 1.13 fold enrichment (6-mer frequency, TF over GST control) and the binding signal (EHF) was 1.15 fold enrichment (6-mer frequency, TF over GST control). For the same sequence, the binding signal (SPI1) was 1.1 fold enrichment (6-mer frequency, TF over GST control), the binding signal (SPIB) was 1.18 fold enrichment (6-mer frequency, TF over GST control) and the binding signal (ELK3) was 1.24 fold enrichment (6-mer frequency, TF over GST control). For the same sequence, the binding signal (FEV) was 1.11 fold enrichment (6-mer frequency, TF over GST control), the binding signal (ETV5) was 1.09 fold enrichment (6-mer frequency, TF over GST control) and the binding signal (HSF1) was 1.29 fold enrichment (6-mer frequency, TF over GST control). For the same sequence, the binding signal (SPIC) was 1.04 fold enrichment (6-mer frequency, TF over GST control), the binding signal (ELF4) was 1.17 fold enrichment (6-mer frequency, TF over GST control) and the binding signal (ELK4) was 1.13 fold enrichment (6-mer frequency, TF over GST control). For the same sequence, the binding signal (ETV2) was 1.11 fold enrichment (6-mer frequency, TF over GST control), the binding signal (ELF3) was 1.11 fold enrichment (6-mer frequency, TF over GST control) and the binding signal (CRX) was 1.35 fold enrichment (6-mer frequency, TF over GST control). For the same sequence, the binding signal (ETV1) was 1.18 fold enrichment (6-mer frequency, TF over GST control).
